Rows were chosen to be rich in hits. Some 4.2% of all compounds tested hit in one or more screens of this group.
SMARCA2 activ: SMARCA2 function activation, primary screen; MG213 cells, MMTV-luciferase reporter, dexamethasone, overnight; activation, % at 9.1 µM; 370,000 tested, 1% active; in the data active means activation above about 7.8%;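 further: 0% = vehicle wells and 100% = reference activator wells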
hcDAF12 agonist: H. contortus DAF-12 activation, primary screen; activation, % at 6.8 µM; HEK293 hcDAF-12 lit1-tk-luc reporter, luminescence; 0% DMSO, 100% Δ7-dafachronic acid; 370,000 tested, 1.4% active;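 active means activation above the mean of all tested compounds plus 3 SD, cut at about 5.5% in these data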;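 further: 100% = response to 3 µM Δ7-dafachronic acid high control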
DAX1 inh: inhibitors of DAX1 repression of SF-1 activated StAR promoter. HEK293T StAR-luciferase reporter, SF-1/DAX-1 repression relief. inhibition, % at 6.8 µM. 370,000 tested, 1.1% active;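 active means inhibition above the mean over all tested compounds plus 3 SD, cut at about 3.6% in these data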;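 further: 0% = DAX-1 cells with DMSO and 100% = cells lacking DAX-1 with DMSO; higher inhibition means more luminescence from relief of DAX-1 repression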
ssDAF-12 act: S. stercoralis DAF-12 activation, primary screen. activation, % at 6.8 µM. 370,000 tested, 1% active. HEK293 ssDAF-12/GRIP1 lit1-tk-luc reporter, luminescence; % of 3 µM dafachronic acid response;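 active means activation above the mean over all tested compounds plus 3 SD, cut at about 0.9% in these data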;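 further: 0% = DMSO-only wells and 100% = 3 µM delta7-dafachronic acid wells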
hgDAF12 agonist: activates the H. glycines DAF-12 receptor ligand-binding domain | HEK293 GAL4-hgDAF12 UAS-luciferase reporter, agonist luminescence; normalized to butyrate control | activation, % at 6.8 µM | 370,000 tested, 1.8% active | AID 687014;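 active means activation above a cutoff set at the mean of all screened compounds plus 3 SD, cut at about 10% in these data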;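 further: 0% = DMSO wells and 100% = sodium butyrate wells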
hgDAF12 conf: confirmation of H. glycines DAF-12 agonists; shares compounds with hgDAF12 agonist; HEK293 GAL4-hgDAF12 luciferase reporter, agonist mode; percent of butyrate response; activation, % at 6.8 µM; 3,300 tested, 80% active;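 active means mean activation over triplicate wells above the hit cutoff derived from the earlier primary screen, cut at about 11% in these data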;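 further: 0% = DMSO low control and 100% = 2 mM sodium butyrate high control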
LXRb DAF12 ctr: counter-screen for DAF-12 agonists: agonists of human LXR-beta; shares compounds with hgDAF12 agonist; HEK293 Gal4-LXR luciferase reporter, 24 h; activation, % at 6.8 µM; 3,300 tested, under 10 active; AID 743051;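 active means mean activation of the triplicate above a set limit carried over from the primary screen, none filed active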
Target sequence (P55055 whole entry, looked up, the tested form may be a part): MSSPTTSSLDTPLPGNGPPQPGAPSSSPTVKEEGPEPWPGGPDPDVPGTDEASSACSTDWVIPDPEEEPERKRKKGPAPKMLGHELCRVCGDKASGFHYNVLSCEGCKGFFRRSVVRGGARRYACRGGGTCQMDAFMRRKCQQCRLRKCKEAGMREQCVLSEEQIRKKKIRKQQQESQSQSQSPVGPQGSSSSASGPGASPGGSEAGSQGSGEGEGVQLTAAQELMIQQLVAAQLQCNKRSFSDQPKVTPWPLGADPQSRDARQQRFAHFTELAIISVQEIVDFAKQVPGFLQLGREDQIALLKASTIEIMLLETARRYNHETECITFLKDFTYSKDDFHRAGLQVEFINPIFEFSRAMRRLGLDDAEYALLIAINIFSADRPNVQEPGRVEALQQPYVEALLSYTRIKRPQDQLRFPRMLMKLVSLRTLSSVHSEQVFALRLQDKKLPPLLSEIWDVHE
An asterisk follows results filed as active; / = no result shown.

SMILES	SMARCA2 activ	hcDAF12 agonist	DAX1 inh	ssDAF-12 act	hgDAF12 agonist	hgDAF12 conf	LXRb DAF12 ctr
Cc1ccnc(NC(=O)/C=C/c2cccs2)c1	5	5.6*	3	0	16*	19*	1
C[C@H]1[C@@H](OC(=O)NCc2cccs2)CC[C@@]23CCCN2C(=O)CCC[C@@H]13	/	2	/	-2	1	/	/
CNS(=O)(=O)c1ccc(NC(=O)c2ccccn2)cc1	3	3	1	0	14*	9	0
Cc1ccc(C2NC(=O)c3[nH]nc(-c4ccccc4)c32)cc1 (stereo unspecified)	3	0	-1	-1	-2	/	/
CC(C)(C)NC(=O)c1ccc2c(c1)CCO2	5	0	0	-2	0	/	/
CC(C)(C)c1ccc(S(=O)(=O)N2CCC(C(=O)NCc3cccs3)CC2)cc1	-5	-2	0	-1	0	/	/
c1cncc(-c2nc(-c3ccc4c(c3)OCCO4)cs2)c1	2	5.8*	1	0	15*	16*	1
CC(=O)c1c(C)[nH]c(C(=O)NCCc2ccc(Cl)cc2)c1C	0	-1	-1	-2	3	/	/
O=C(COC(=O)c1ccccc1C(=O)c1ccccc1)NCc1ccc(F)cc1	-1	-1	1	-1	16*	2	0
CCCC/C=C1/[C@H](c2ccccc2)N(C)C2=N[C@@H](c3ccccc3)CC(=O)N21	/	-4	/	-2	-3	/	/
O=C(N/N=C/c1ccccn1)c1cc(-c2ccc3ccccc3c2)n[nH]1	2	5	3	0	22*	1	0
CCOC(=O)c1sc(NC(=S)NC(=O)c2ccccc2)nc1C	7	5.9*	3	0	16*	12*	0
Cc1ccc(S(=O)(=O)N2C[C@@]3(O)Cn4c(=O)ccc(=O)n4C[C@@]3(OC(=O)NCc3ccccc3F)C2)cc1	3	2	1	0	4	/	/
O=C(Nc1nc2ccc(Br)cc2s1)c1ccco1	4	6.1*	3	1	13*	17*	1
CCc1ccc(C(=O)CN2CCSC2=N)cc1	2	5.6*	3	1	20*	17*	1
Cn1c(N)c(C(=O)COC(=O)Cc2c(F)cccc2Cl)c(=O)n(C)c1=O	-2	0	0	-1	1	/	/
CC(C)C[C@@H]1COc2cc(NCCCN3CCOCC3)ccc2S(=O)(=O)N1	-5	0	2	-1	-2	/	/
COCCN1C(=O)[C@H]2C[C@@]13O[C@H](C1CCCCC1)N=C3CC1c3ccccc3C[C@@]12C (stereo partly specified)	-7	-2	0	-1	-3	/	/
CC(C)(C)C(=O)Nc1nc2ccc(S(C)(=O)=O)cc2s1	0	3	0	-1	14*	13*	0
Cc1occc1C(=O)N/N=C/C=C/c1ccccc1[N+](=O)[O-]	6	2	0	-1	6	/	/
Clc1ccc(-c2nc(NCCCN3CCOCC3)c3ccccc3n2)cc1	-2	0	-1	-1	2	/	/
COc1ccc(/C=C2\SC(=O)N(CCc3nnc(N)s3)C2=O)cc1	-1	4	4.1*	1	16*	10	1
CS(=O)(=O)c1ccc2nc(NC(=O)Nc3ccccc3F)sc2c1	7	2	3	0	15*	27*	1
Cc1ccc(C(=O)N2CCc3ccccc32)o1	3	5	3.8*	2.1*	15*	16*	1
CCCSc1nsc(NC(=O)CCC)n1	4	4	3	0	19*	15*	1
SMILES	SMARCA2 activ	hcDAF12 agonist	DAX1 inh	ssDAF-12 act	hgDAF12 agonist	hgDAF12 conf	LXRb DAF12 ctr
Cc1nc2ccccc2nc(C)c1=NOCc1cccc(F)c1	7	3	3	0	14*	-4	0
C[C@@H]1CN([C@@H](C)CO)C(=O)c2cc(Br)cnc2O[C@@H]1CN(C)C(=O)c1ccc(F)cc1	-1	-1	1	-1	0	/	/
CCN1CCN(C(=O)c2ccc(-c3nc4ccccc4s3)s2)CC1	5	4	4.3*	1	17*	11*	1
O=C(Cc1c[nH]c2ccccc12)Nc1ccc(Nc2cccnc2)c(-c2ccc(F)c(F)c2)c1	-2	0	-3	-1	-6	/	/
CCOC(=O)C1C(c2cccs2)NC(=O)NC1(O)C(F)(F)F (stereo unspecified)	-3	-2	0	0	24*	-1	0
CSc1ccc(-c2cnc(N3CCC(C(N)=O)CC3)s2)cc1	/	3	/	1	21*	17*	1
O=C(NCCc1ccccc1)c1ccc(-c2cccnc2)c2ccoc12	1	1	4.3*	1	14*	11*	0
COC(=O)[C@]12C[C@H](CC(=O)NCc3ccc(OC)c(OC)c3)C(=O)N(Cc3ccc(Cl)cc3Cl)C1=C[C@H](C1CCCC1)O[C@@H]2C	-2	-1	-2	-1	1	/	/
CC1CC1c1ccc(/C=C(\C#N)C(=O)Nc2ccc(Cl)cc2)o1 (stereo unspecified)	-2	3	2	0	14*	14*	1
CCOC(=O)c1cccc(NC(=O)CN(C)S(=O)(=O)c2ccc(F)cc2)c1	0	-2	-1	-1	0	/	/
CC(=O)Oc1ccccc1-c1nc(/C=C/c2ccccc2)no1	6	6.3*	3	0	17*	18*	1
COc1cccc(C(C(=O)NC2CCCC2)N2CCN(c3ncccc3C#N)CC2)c1OC (stereo unspecified)	-3	-1	0	-1	-2	/	/
O=C(NCC(=O)N1CCCCCC1)c1ccc(Cl)cc1	6	0	1	-1	5	/	/
Cc1ccc(S(=O)(=O)N2CCN(C(=O)N3CCCCC3)CC2)c(C)c1	-2	4	0	-1	2	/	/
O=C(Nc1ccn(-c2ccccc2)n1)c1ccccc1Br	3	0	1	0	20*	5	0
C[C@@H]1CN([C@H](C)CO)C(=O)c2cc(Br)cnc2O[C@H]1CN(C)C(=O)c1ccc(F)cc1	-2	1	0	-1	2	/	/
COC(=O)c1ccc(NC(=O)c2cc3sccc3n2C)cc1	6	0	0	-1	2	/	/
COC(=O)c1cccc(NC(=O)c2onc3c2CCCC3)c1	1	6.0*	3.8*	1	17*	18*	1
O=C(Nc1ccc(Cl)cc1F)c1ccccc1Br	7	5	4.4*	-1	15*	14*	1
Cc1ccc(S(=O)(=O)NC(=O)NC(C)Cc2ccccc2)cc1 (stereo unspecified)	1	4	0	-1	0	/	/
COC(=O)[C@]12C[C@H](CC(=O)NCC34CC5CC(CC(C5)C3)C4)C(=O)N(CCC3=CCCCC3)C1=C[C@H](C(C)(C)C)O[C@@H]2C	3	1	0	-1	1	/	/
Cc1csc(NC(=O)c2ccc(COc3ccc(Cl)c(Cl)c3)o2)n1	3	-2	1	-1	0	/	/

Source: PubChem BioAssay
